# Data taken from PubChem BioAssay (NCATS).
# Results filed as inconclusive are left out. Values without a mark were called inactive. Calls of active or inactive are those of the source. Calls follow the shape of the dose curve; as a rule, active = well fitted cell-killing curve with a large enough effect; inconclusive = small, poorly fitted or top-dose-only effect, or effect the other way; inactive = no such curve, though single readings can be large or run the other way.
# Experiment: Quantitative High-Throughput drug screen in 47 multiple myeloma cell lines against the NCATS MIPE library collection: SKMM1_PLB cell viability assay (AID 1919863)
# Conditions: SKMM1 myeloma viability, CellTiter-Glo ATP, 48 h; viability: stronger effect = lower value
# Outline: (§1)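 ATP-based CellTiter-Glo luminescence after 48 h drug exposure (37 °C, 5% CO2) of 500 myeloma cells per well. DMSO-only wells set 100% viability, media-only wells 0%; MIPE 4.0 library added by pin tool.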
# Also: nearly all actives have a fitted effect of over 35% in size.
# Potency is read from the fitted curve at half-maximal effect.
Structure (SMILES),viability [%],Potency
CCOC(=O)Nc1ccc(NCc2ccc(F)cc2)nc1N,134,
Nc1nc2c(ncn2COC(CO)CO)c(=O)[nH]1,,20.9 µM (active)
CN(C)C(=O)C(CCN1CCC(O)(c2ccc(Cl)cc2)CC1)(c1ccccc1)c1ccccc1,,23.5 µM (active)
CC1COc2c(N3CCN(C)CC3)c(F)cc3c(=O)c(C(=O)O)cn1c23 (configuration not stated),135,
CCCCc1oc2ccccc2c1C(=O)c1cc(I)c(OCCN(CC)CC)c(I)c1,,20.9 µM (active)
Nc1ccn([C@H]2CC[C@@H](CO)O2)c(=O)n1,109,
COc1ccccc1N1CCN(CC(O)COc2cccc3ccccc23)CC1 (configuration not stated),119,
CC(C)NCC(O)c1ccc(O)c(O)c1 (configuration not stated),,16.6 µM (active)
CN(C)CCCN1c2ccccc2CCc2ccc(Cl)cc21,,14.8 µM (active)
NC12CC3CC(CC(C3)C1)C2,134,
CN(CCOc1ccc(NS(C)(=O)=O)cc1)CCc1ccc(NS(C)(=O)=O)cc1,109,
Cc1cn([C@H]2C=C[C@@H](CO)O2)c(=O)[nH]c1=O,87.6,
CCN1CCCC1CNC(=O)c1cc(S(=O)(=O)CC)c(N)cc1OC (configuration not stated),121,
Cn1cnc2c1c(=O)[nH]c(=O)n2C,,20.9 µM (active)
CN1C(C(=O)Nc2ccccn2)=C(O)c2ccccc2S1(=O)=O,103,
CC(C(=O)O)c1cccc(C(=O)c2ccccc2)c1 (configuration not stated),106,
CN(Cc1cnc2nc(N)nc(N)c2n1)c1ccc(C(=O)N[C@@H](CCC(=O)O)C(=O)O)cc1,,5.9 µM (active)
O=C1N(c2ccccc2)c2ccccc2C1(Cc1ccncc1)Cc1ccncc1,122,

# Experiment: Quantitative High-Throughput drug screen in 47 multiple myeloma cell lines against the NCATS MIPE library collection: U266_ATCC cell viability assay (AID 1919864)
# Conditions: U266 myeloma viability, CellTiter-Glo ATP luminescence, 48 h; series mostly up to 45.8 µM
# Outline: as §1
row,Structure (SMILES),Potency
1,Cn1c(=O)c2[nH]cnc2n(C)c1=O,20.9 µM (active)
2,CC[C@@]1(O)C(=O)OCc2c1cc1n(c2=O)Cc2cc3c(CN(C)C)c(O)ccc3nc2-1,13.2 µM (active)
3,O=c1[nH]cc(F)c(=O)[nH]1,3.32 µM (active)
4,NCCS(=O)(=O)O,inactive
5,CC#C[C@]1(O)CC[C@H]2[C@@H]3CCC4=CC(=O)CCC4=C3[C@@H](c3ccc(N(C)C)cc3)C[C@@]21C,0.662 µM (active)
6,CC[N+](CC)(CC)CCOc1cccc(OCC[N+](CC)(CC)CC)c1OCC[N+](CC)(CC)CC,inactive
7,CC(CCc1ccc(O)cc1)NCCc1ccc(O)c(O)c1 (configuration not stated),23.5 µM (active)
8,Cc1ccccc1N1C(=O)c2cc(S(N)(=O)=O)c(Cl)cc2NC1C (configuration not stated),3.72 µM (active)
9,CS(=O)(=O)CCNCc1ccc(-c2ccc3ncnc(Nc4ccc(OCc5cccc(F)c5)c(Cl)c4)c3c2)o1,5.9 µM (active)
10,COc1ccc2c(c1)c(CC(=O)O)c(C)n2C(=O)c1ccc(Cl)cc1,18.7 µM (active)
11,COc1ccc2[nH]cc(CCNC(C)=O)c2c1,8.33 µM (active)
12,NC(=O)NO,2.64 µM (active)
13,CNCCCC12CCC(c3ccccc31)c1ccccc12,16.6 µM (active)
14,COc1cc2nc(N3CCN(C(=O)c4ccco4)CC3)nc(N)c2cc1OC,18.7 µM (active)
15,COc1ccccc1OCC(O)CN1CCN(CC(=O)Nc2c(C)cccc2C)CC1 (configuration not stated),inactive
16,O=C1c2c(O)ccc(O)c2C(=O)c2c(NCCNCCO)ccc(NCCNCCO)c21,1.05 µM (active)
17,CCOC(=O)Nc1ccc(NCc2ccc(F)cc2)nc1N,inactive
18,Nc1nc2c(ncn2COC(CO)CO)c(=O)[nH]1,23.5 µM (active)
19,CN(C)C(=O)C(CCN1CCC(O)(c2ccc(Cl)cc2)CC1)(c1ccccc1)c1ccccc1,18.7 µM (active)
20,CC1COc2c(N3CCN(C)CC3)c(F)cc3c(=O)c(C(=O)O)cn1c23 (configuration not stated),inactive
21,CCCCc1oc2ccccc2c1C(=O)c1cc(I)c(OCCN(CC)CC)c(I)c1,3.72 µM (active)
22,Nc1ccn([C@H]2CC[C@@H](CO)O2)c(=O)n1,inactive
23,COc1ccccc1N1CCN(CC(O)COc2cccc3ccccc23)CC1 (configuration not stated),inactive
24,CC(C)NCC(O)c1ccc(O)c(O)c1 (configuration not stated),16.6 µM (active)
25,CN(C)CCCN1c2ccccc2CCc2ccc(Cl)cc21,0.526 µM (active)
26,NC12CC3CC(CC(C3)C1)C2,26.4 µM (active)
27,CN(CCOc1ccc(NS(C)(=O)=O)cc1)CCc1ccc(NS(C)(=O)=O)cc1,inactive
28,Cc1cn([C@H]2C=C[C@@H](CO)O2)c(=O)[nH]c1=O,inactive
29,CCN1CCCC1CNC(=O)c1cc(S(=O)(=O)CC)c(N)cc1OC (configuration not stated),inactive
